The campaign covered roughly 39,000 compounds. About 3,300 (8.5%) were called active. This excerpt belongs to a sample that is enriched for actives.
Each compound was assayed on HepG2 (assay: cytotoxicity call (relative viability < 0.9)). Settings: 10 µM.

Row | Structure (SMILES) | cytotoxicity call
1 | C[C@H](CO)N1C[C@H](C)[C@H](CN(C)Cc2ccc(C(F)(F)F)cc2)OCCCC[C@H](C)Oc2ccc(NS(=O)(=O)c3ccc(Cl)cc3)cc2C1=O | active
2 | COc1ccc(NC(=O)Nc2ccc3c(c2)C(=O)N([C@@H](C)CO)C[C@@H](C)[C@H](CN(C)S(=O)(=O)c2ccccc2)OCCCC[C@H](C)O3)cc1 | inactive
3 | C[C@@H]1CN([C@@H](C)CO)S(=O)(=O)c2ccc(-c3cncnc3)cc2O[C@H]1CN(C)C(=O)Cc1ccccc1 | inactive
4 | Cc1noc(C)c1S(=O)(=O)Nc1cccc2c1O[C@H](CN(C)S(=O)(=O)c1ccc(Cl)cc1)[C@H](C)CN([C@H](C)CO)C2=O | inactive
5 | CCS(=O)(=O)Nc1ccc2c(c1)C(=O)N(C)[C@H]1CC[C@@H](CC(=O)NCc3ccccc3F)O[C@H]1CO2 | inactive
6 | C[C@H](CO)N1C[C@H](C)[C@H](CN(C)C(=O)c2cccnc2)Oc2ncc(-c3ccc(C(=O)N(C)C)cc3)cc2C1=O | inactive
7 | COc1ccc(S(=O)(=O)Nc2ccc3c(c2)CC(=O)N([C@@H](C)CO)C[C@H](C)[C@@H](CN(C)Cc2ccc(Cl)c(Cl)c2)O3)cc1 | inactive
8 | C[C@H](CO)N1C[C@H](C)[C@@H](CN(C)Cc2ccccc2)Oc2cc(C#CC(C)(C)O)ccc2S1(=O)=O | inactive
9 | C[C@@H]1CN([C@@H](C)CO)S(=O)(=O)c2ccc(Br)cc2O[C@H]1CN(C)C(=O)Nc1ccc2c(c1)OCO2 | inactive
10 | CCCC(=O)Nc1ccc2c(c1)C(=O)N(C)C[C@@H](OC)[C@H](C)CN(Cc1ccc(-c3ccccn3)cc1)[C@@H](C)CO2 | inactive
11 | COc1ccc2c3c([nH]c2c1)[C@@H](CO)N(C[C@]13CN(CC2CCOCC2)C1)C(=O)Nc1c(noc1C)C | inactive
12 | C[C@@H]1CN([C@H](C)CO)C(=O)c2cc(NS(=O)(=O)c3cn(C)cn3)ccc2O[C@H]1CN(C)C(=O)NC1CCCCC1 | inactive
13 | C[C@@H]1CCCCO[C@@H](CN(C)Cc2ccc(C(F)(F)F)cc2)[C@@H](C)CN([C@H](C)CO)C(=O)c2cc(NS(=O)(=O)c3cccs3)ccc2O1 | active
14 | C[C@H](CO)N1C[C@H](C)[C@@H](CN(C)Cc2ccc(Oc3ccccc3)cc2)Oc2ccc(NS(=O)(=O)c3ccccc3)cc2CC1=O | inactive
15 | C[C@@H]1CN([C@H](C)CO)C(=O)c2cc(NC(=O)CCN3CCOCC3)ccc2O[C@@H]1CN(C)Cc1ccccc1 | inactive
16 | O=C1c2ccccc2C(=O)c2c1ccc(O)c2O | inactive
17 | Cc1noc(C)c1S(=O)(=O)Nc1ccc2c(c1)C(=O)N([C@@H](C)CO)C[C@@H](C)[C@H](CN(C)C(=O)Nc1cccc3ccccc13)OCCCC[C@H](C)O2 | inactive
18 | C[C@H](CO)N1C[C@H](C)[C@H](CN(C)Cc2ccncc2)Oc2c(NS(=O)(=O)c3ccc(F)cc3)cccc2C1=O | inactive
19 | Cc1noc(C)c1NC(=O)N(C)C[C@@H]1Oc2ccc(NS(=O)(=O)c3c(C)noc3C)cc2C(=O)N([C@H](C)CO)C[C@@H]1C | inactive
20 | C[C@H]1CN([C@@H](C)CO)C(=O)Cc2cc(NS(=O)(=O)c3ccc(F)cc3)ccc2O[C@@H]1CN(C)S(=O)(=O)c1ccccc1 | inactive
21 | C[C@@H]1CCCCO[C@@H](CN(C)C(=O)CCC(F)(F)F)[C@H](C)CN([C@@H](C)CO)C(=O)c2cc(NC(=O)CCC(F)(F)F)ccc2O1 | inactive
